From the supplement of paper PMC10849652 come the findings set out here.

Of roughly 8,800 targets only a part is listed; those with a hit were picked by preference. About 0.5% of all pairs of compound and target were hits. Values without a mark were called inactive.

UniProt Q12769, sequence (Q12769 whole entry, looked up): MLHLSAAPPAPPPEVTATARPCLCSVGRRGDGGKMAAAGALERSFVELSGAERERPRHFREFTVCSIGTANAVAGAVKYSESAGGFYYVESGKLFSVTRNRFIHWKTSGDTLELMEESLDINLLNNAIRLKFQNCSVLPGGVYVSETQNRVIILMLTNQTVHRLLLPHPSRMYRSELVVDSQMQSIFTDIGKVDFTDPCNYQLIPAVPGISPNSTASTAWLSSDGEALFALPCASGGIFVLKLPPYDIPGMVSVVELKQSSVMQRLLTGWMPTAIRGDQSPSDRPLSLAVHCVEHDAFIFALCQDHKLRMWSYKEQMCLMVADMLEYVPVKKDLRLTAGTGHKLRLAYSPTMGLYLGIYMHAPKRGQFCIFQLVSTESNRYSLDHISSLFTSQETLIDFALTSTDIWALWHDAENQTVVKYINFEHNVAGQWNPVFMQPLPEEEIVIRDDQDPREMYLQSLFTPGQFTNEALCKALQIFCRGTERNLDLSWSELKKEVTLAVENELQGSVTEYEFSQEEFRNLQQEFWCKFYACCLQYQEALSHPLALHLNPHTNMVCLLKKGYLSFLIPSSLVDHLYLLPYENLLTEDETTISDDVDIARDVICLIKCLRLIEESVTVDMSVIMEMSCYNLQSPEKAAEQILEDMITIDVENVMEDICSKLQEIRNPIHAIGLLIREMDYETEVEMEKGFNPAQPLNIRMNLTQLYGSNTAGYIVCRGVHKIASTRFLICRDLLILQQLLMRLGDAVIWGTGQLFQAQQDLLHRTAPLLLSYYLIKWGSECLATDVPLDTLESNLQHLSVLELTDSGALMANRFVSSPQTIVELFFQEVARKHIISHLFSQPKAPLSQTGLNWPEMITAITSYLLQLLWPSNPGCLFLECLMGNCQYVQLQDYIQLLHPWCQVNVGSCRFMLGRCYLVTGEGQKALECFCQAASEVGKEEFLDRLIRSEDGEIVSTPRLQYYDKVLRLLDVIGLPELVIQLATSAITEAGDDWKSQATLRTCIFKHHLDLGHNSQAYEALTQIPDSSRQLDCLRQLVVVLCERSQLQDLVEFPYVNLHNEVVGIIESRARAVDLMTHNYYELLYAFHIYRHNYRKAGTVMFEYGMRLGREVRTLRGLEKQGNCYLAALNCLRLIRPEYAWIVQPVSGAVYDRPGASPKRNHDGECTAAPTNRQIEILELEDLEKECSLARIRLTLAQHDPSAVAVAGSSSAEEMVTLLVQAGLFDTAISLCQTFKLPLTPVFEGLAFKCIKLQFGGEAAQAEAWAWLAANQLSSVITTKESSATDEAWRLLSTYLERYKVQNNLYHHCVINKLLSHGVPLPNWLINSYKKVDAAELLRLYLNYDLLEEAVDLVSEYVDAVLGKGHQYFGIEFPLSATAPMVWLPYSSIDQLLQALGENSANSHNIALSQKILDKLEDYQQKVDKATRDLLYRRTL
UniProt P30419, sequence (P30419 whole entry, looked up): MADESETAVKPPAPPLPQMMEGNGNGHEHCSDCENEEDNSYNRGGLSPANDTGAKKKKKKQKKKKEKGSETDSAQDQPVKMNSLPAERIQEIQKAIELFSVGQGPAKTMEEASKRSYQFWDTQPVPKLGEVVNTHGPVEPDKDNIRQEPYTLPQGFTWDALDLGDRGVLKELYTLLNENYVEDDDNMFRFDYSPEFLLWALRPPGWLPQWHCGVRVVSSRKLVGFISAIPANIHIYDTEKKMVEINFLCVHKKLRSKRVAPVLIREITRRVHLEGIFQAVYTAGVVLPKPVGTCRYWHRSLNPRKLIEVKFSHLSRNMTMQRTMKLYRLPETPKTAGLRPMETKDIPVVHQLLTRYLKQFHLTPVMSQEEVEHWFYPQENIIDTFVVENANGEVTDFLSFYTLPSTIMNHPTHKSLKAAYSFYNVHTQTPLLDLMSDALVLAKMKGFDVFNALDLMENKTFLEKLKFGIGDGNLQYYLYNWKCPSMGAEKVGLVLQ
UniProt Q9ULX3, sequence (Q9ULX3 whole entry, looked up): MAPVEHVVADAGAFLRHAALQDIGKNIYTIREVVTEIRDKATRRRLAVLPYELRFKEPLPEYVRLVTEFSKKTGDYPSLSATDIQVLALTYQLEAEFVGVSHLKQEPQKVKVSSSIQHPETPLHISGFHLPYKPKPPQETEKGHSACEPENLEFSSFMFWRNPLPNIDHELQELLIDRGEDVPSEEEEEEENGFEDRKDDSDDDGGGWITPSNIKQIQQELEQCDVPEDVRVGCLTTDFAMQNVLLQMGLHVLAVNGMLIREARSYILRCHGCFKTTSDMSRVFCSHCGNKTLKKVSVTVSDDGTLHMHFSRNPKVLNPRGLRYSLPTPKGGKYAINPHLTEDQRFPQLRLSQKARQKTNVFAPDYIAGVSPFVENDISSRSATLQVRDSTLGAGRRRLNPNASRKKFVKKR
UniProt Q99836, sequence (Q99836 whole entry, looked up): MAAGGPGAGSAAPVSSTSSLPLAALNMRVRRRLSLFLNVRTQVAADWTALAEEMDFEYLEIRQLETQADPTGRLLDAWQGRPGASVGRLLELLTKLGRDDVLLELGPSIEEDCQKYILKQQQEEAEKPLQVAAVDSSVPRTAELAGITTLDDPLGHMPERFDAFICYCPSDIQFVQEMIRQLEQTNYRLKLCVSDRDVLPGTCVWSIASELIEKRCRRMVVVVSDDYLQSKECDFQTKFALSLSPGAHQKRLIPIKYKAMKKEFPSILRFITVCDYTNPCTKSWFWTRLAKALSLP
UniProt O00221, sequence (O00221 whole entry, looked up): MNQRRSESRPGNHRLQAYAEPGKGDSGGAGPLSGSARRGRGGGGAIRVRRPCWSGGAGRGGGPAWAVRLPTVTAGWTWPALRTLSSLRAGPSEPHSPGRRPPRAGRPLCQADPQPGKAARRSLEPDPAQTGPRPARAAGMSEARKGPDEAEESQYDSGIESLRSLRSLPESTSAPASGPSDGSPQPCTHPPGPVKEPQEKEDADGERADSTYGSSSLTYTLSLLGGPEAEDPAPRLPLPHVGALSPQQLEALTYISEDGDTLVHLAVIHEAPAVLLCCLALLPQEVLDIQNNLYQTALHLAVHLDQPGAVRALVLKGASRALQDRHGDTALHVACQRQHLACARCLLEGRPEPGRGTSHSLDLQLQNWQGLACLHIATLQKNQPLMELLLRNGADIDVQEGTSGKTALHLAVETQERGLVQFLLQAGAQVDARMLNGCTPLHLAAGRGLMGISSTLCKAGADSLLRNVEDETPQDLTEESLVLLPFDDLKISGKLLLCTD
UniProt P08651, sequence (P08651 whole entry, looked up): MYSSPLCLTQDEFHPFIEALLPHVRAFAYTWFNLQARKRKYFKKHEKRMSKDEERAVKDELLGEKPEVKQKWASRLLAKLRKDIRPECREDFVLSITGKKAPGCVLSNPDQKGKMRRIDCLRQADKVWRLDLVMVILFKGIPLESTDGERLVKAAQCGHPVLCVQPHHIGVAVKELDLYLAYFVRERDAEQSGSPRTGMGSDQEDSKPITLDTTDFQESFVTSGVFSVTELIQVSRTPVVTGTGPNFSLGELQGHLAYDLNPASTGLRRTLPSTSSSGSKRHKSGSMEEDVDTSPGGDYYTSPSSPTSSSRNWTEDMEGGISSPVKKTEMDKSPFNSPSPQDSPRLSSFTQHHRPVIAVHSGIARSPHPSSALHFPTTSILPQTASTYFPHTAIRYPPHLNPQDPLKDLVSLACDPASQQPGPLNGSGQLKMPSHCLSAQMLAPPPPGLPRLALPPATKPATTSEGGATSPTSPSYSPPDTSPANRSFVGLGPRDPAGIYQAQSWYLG
UniProt Q9Y530, sequence (Q9Y530 whole entry, looked up): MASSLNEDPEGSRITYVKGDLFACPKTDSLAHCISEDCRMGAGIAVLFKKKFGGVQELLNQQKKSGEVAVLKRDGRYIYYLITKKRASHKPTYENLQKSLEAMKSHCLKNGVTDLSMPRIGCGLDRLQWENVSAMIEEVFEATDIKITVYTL
UniProt Q9Y6C9, sequence (Q9Y6C9 whole entry, looked up): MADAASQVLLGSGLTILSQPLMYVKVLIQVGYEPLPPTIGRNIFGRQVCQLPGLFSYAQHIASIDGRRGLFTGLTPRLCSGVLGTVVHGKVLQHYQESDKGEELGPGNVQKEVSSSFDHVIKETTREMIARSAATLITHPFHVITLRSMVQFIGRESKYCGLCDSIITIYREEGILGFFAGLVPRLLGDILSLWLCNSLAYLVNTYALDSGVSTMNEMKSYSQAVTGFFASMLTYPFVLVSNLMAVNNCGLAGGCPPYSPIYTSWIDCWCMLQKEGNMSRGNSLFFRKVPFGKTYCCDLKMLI
UniProt P49757, sequence (P49757 whole entry, looked up): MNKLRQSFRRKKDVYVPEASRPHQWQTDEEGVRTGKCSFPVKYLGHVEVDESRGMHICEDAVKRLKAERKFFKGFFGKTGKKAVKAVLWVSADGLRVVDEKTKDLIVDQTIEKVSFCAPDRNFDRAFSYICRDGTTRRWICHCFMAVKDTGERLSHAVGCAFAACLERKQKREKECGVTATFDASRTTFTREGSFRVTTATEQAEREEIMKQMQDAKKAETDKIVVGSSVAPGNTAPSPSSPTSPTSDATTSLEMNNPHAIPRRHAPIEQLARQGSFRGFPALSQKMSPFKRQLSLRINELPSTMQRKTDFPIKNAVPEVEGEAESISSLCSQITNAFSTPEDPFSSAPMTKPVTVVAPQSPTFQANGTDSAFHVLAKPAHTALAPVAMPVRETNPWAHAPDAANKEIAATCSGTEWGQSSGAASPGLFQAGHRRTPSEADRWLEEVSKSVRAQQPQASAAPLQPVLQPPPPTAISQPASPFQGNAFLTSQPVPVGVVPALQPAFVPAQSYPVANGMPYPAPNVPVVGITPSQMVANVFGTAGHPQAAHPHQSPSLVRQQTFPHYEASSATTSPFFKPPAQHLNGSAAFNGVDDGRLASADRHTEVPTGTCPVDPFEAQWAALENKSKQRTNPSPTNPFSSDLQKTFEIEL
UniProt Q9NZJ9, sequence (Q9NZJ9 whole entry, looked up): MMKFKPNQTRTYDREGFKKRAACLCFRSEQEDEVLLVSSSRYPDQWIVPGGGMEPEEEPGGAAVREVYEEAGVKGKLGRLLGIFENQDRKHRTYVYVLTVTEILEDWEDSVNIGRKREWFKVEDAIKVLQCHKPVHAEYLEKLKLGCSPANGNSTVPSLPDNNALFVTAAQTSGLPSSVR

Compound in this assay: CC(C)(O)CC(=O)NCCn1ccc2ncnc(Nc3ccc(Oc4cccc(C(F)(F)F)c4)c(Cl)c3)c21
The experiment in a line: log2 fold change, soluble protein after heating vs DMSO (PISA); higher = thermal stabilisation; K562 lysate, 10 uM; active = over 0.2 and 3.5 SD of the protein, either way, in both replicates (recomputed). The procedure, abridged: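 Values give the log-two fold change in thermal stability against solvent controls, from duplicates. Crude K562 extract at 1 mg/mL protein, made by dounce homogenisation in PBS pH 7.4 with 1 mM MgCl2, was treated with 10 μM compound for 30 min. After 3 min heating across 48°C-58°C, aliquots were pooled, adjusted to 0.5% NP-40 at 4°C and centrifuged at 21,000xg for 90 min. The supernatant was measured by TMTpro 16plex LC-MS/MS with channel sums equalised.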
Turning to NUP93 (UniProt Q8N1F7), the log2 fold change was -0.015.
As to PANK4 (UniProt Q9NVE7), the log2 fold change was -0.008.
Turning to NIPSNAP3A (UniProt Q9UFN0), the log2 fold change was -0.049.
As to OSBP2 (UniProt Q969R2), the log2 fold change was -0.103.
Turning to MTCH2 (UniProt Q9Y6C9), the log2 fold change is 0.023.
Consider NUP160 (UniProt Q12769), for which the log2 fold change was 0.017.
Regarding NEK7 (UniProt Q8TDX7), the log2 fold change is -0.016.
Take NLRP2 (UniProt Q9NX02): the log2 fold change is 0.021.
The value for NUMB (UniProt P49757) was -0.055.
As for NEK9 (UniProt Q8TD19), the log2 fold change was 0.
The value for MSH6 (UniProt P52701) was 0.003.
Consider NIFK (UniProt Q9BYG3), for which the log2 fold change is 0.002.
Consider OGFOD2 (UniProt Q6N063), for which the log2 fold change is -0.018.
For the target NFATC1 (UniProt O95644), the log2 fold change was -0.067.
For NFIC (UniProt P08651), the log2 fold change was -0.058.
OARD1 (UniProt Q9Y530): the log2 fold change is 0.002.
The value for NOB1 (UniProt Q9ULX3) was 0.014; that for NARS2 (UniProt Q96I59) was 0.003.
As for NUP188 (UniProt Q5SRE5), the log2 fold change was -0.021.
As for NFKBIE (UniProt O00221), the log2 fold change was -0.059.
NNT (UniProt Q13423): the log2 fold change is -0.01.
For ORC5 (UniProt O43913), the log2 fold change is -0.001.
For MYO1D (UniProt O94832), the log2 fold change was 0.003.
The value for OTUD7B (UniProt Q6GQQ9) was 0.005; that for NUF2 (UniProt Q9BZD4) was 0.015; that for PBK (UniProt Q96KB5) was -0.005.
NUDT4 (UniProt Q9NZJ9): the log2 fold change was 0.067.
In the case of MYD88 isoform 6 (UniProt Q99836), the log2 fold change is 0.005.
MRPL53 (UniProt Q96EL3): the log2 fold change was -0.047.
With MTMR6 (UniProt Q9Y217), the log2 fold change is 0.026.
On to NELFCD (UniProt Q8IXH7), for which the log2 fold change was -0.043.
Take NPLOC4 isoform 2 (UniProt Q8TAT6): the log2 fold change is -0.003.
As for NCOR2 (UniProt C9J0Q5), the log2 fold change is -0.056.
Turning to NUDT5 (UniProt Q9UKK9), the log2 fold change is -0.05.
Take NMT1 (UniProt P30419): the log2 fold change is 0.014.
As to PARD3 (UniProt Q8TEW0), the log2 fold change was -0.011.
